Records with an inconclusive call do not appear. Entries that show only a call come without a potency. Activity calls are given as the source filed them. The call rests on the fitted dose curve; in most records, active means well fitted activation curve with a large enough effect; inconclusive means small, poorly fitted or top-dose-only effect; inactive means flat fitted curve, though single readings scatter.
Assay: qHTS for Inhibitors of Cell Surface uPA Generation: Confirmatory Assay for Cherry-picked Compounds
Conditions: cell surface uPA activity generation, qHTS confirmation; series mostly up to 115 µM
Method in brief: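 RAW 264.7 cells at 4000/well, incubated overnight, then treated with compounds. After 24 h at 37 C, viability was read by ATPlite luminescence. An increase in signal indicates blocked uPA-dependent LF entry.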
For COc1cc(CCC(=O)OCC(=O)NCc2ccccc2)cc(OC)c1OC, the Potency was “inactive”. With O=C(Cn1cnc2c(OCc3ccccc3)ncnc21)NCCCN1CCCC1=O the Potency was “inactive”. For COc1cc(F)ccc1S(=O)(=O)n1c(C)nc2ccccc21, the Potency was “inactive”. For COc1cc(CNCc2ccc3c(c2)OCO3)c([N+](=O)[O-])cc1OC, the Potency was “inactive”. In the case of CCOC(=O)C1CCN(C(=O)COC(=O)c2c(C)c(CC)nc3ccccc23)CC1, the Potency is reported as “inactive”. For COc1cccc(NC(=O)N2C3CCCC2CC(NC(C)=O)C3)c1 (centres undefined), the Potency was “inactive”. For CCC1Nc2ncnc(N3CCCCC3)c2N(Cc2ccc(Cl)cc2)C1=O (centres undefined), the Potency was “inactive”. In the case of O=C(c1ccccn1)C1CCCN(Cc2cn[nH]c2-c2cc3ccccc3o2)C1 (centres undefined), the Potency is reported as “inactive”. With CCS(=O)c1scc(-c2ccc(Cl)cc2)c1C#N (centres undefined) the Potency was “inactive”. In the case of CC1CS(=O)(=O)CCN1N=Cc1ccc([N+](=O)[O-])o1 (centres undefined), the Potency is reported as “inactive”. For O=C(O)c1ccc(-n2nnnc2SCc2cccc(Br)c2)cc1, the Potency was “inactive”. For CCCC1=NN(C(=O)Cc2ccc(OC)cc2)C(O)(C(F)(F)F)C1 (centres undefined), the Potency was “inactive”. With Cc1cc(C)nc(N2N=C(C(F)(F)F)CC2=O)n1 the Potency was “inactive”. For Cc1ccc(C(=O)NC(=S)Nc2ccc3[nH]c(=O)[nH]c3c2)c(C)c1, the Potency was “inactive”. With C[C@@H](C(=O)Nc1ccc2ccccc2c1)[C@@H]1C[C@@]1(C)[C@@H](NC(=O)c1cccnc1)c1ccccc1 the Potency was “inactive”. With O=C(COc1cc2oc(=O)cc(-c3ccccc3)c2cc1Cl)NC(Cc1c[nH]c2ccc(O)cc12)C(=O)O (centres undefined) the Potency was “inactive”. In the case of Cc1cc(=O)[nH]c(=S)[nH]1, the Potency is reported as “inactive”. In the case of CC(C)CN(C(=O)CN1CCC(C)CC1)c1c(N)n(CC(C)C)c(=O)[nH]c1=O, the Potency is reported as “inactive”. With Cc1cc(C)cc(NC(=O)COC(=O)CCn2c(C)csc2=O)c1 the Potency was “inactive”. With COc1ccc(C2=Nc3ccccc3C2(O)CCN2C(=O)c3ccccc3C2=O)cc1 (centres undefined) the Potency was “inactive”. In the case of CN(CCC#N)C(=S)Nc1ccc(Oc2ccccc2)cc1, the Potency is reported as “inactive”. With CC1Cc2nc(SCC(=O)N3CCCC3)n(C)c(=O)c2S1 (centres undefined) the Potency was “inactive”. For COC(=O)/C(C#N)=C\c1c(OC)[nH]c2ccccc12, the Potency was “inactive”. For COc1ccc(N2CCN(S(=O)(=O)c3ccc4c(c3)NC(=O)CS4)CC2)cc1, the Potency was “inactive”. In the case of O=C(Nc1cccc(NC(=O)c2ccc(F)cc2)c1)c1ccc(F)cc1, the Potency is reported as “inactive”. In the case of CCOc1ccc(NC(=S)N2CCC(c3ccc(C)cc3)C2)cc1 (centres undefined), the Potency is reported as “inactive”. With O=C(CSc1ccc(Cl)cc1)Nc1ccc(C2SCCS2)cc1 the Potency was “inactive”. In the case of CCOc1ccc(OCC)c(NC(=O)c2ccc(CNc3c(N4CCCC4)c(=O)c3=O)cc2)c1, the Potency is reported as “inactive”. With CC(C)(C)C(=O)NCCc1nc2ccccc2n1CC(=O)c1ccc(Cl)cc1 the Potency was “inactive”. In the case of CCOC(=O)N1CCN(C(=O)c2ccc3c(c2)sc2nc(-c4ccc(OC)cc4)cn23)CC1, the Potency is reported as “inactive”. In the case of COc1ccc(/C(N)=N/OC(=O)Cc2ccccc2OC)cc1, the Potency is reported as “inactive”. With Cc1cc(N2C(=O)C(O)=C(C(=O)c3ccco3)C2c2ccc(Cl)cc2)no1 (centres undefined) the Potency was “inactive”. For Cc1ccc(N2C(=O)CC(N3CCN/C3=C3\CC/C(=C\c4ccccc4)C3=O)C2=O)cc1 (centres undefined), the Potency was “inactive”. For O=C(Cc1n[nH]c(=O)c2ccccc12)Nc1cccc(S(=O)(=O)N2CCCCCC2)c1, the Potency was “inactive”. With COc1cccc(C2CC(c3ccc(C)cc3)n3ncnc3N2)c1 (centres undefined) the Potency was “inactive”. With CCc1c(C)sc(NC(=S)N2CC(C)OC(C)C2)c1C(=O)OC (centres undefined) the Potency was “inactive”. For CCN(CC(=O)Nc1c(F)cccc1F)C(=O)c1ccc(-c2ccc(C(C)=O)cc2)o1, the Potency was “inactive”. For CNC(=S)N1C2CCCC1CC(NC(=O)c1ccc(F)cc1)C2 (centres undefined), the Potency was “inactive”. For O=C(CCS(=O)(=O)c1ccc2c(c1)NC(=O)CS2)NCCc1ccc(Cl)cc1, the Potency was “inactive”.
